The record followed here is PubChem BioAssay (NCATS).

Records with an inconclusive call do not appear. Activity calls are given as the source filed them. Calls come from the whole dose curve.

The experiment deals with Estrogen receptor (Homo sapiens) (UniProt P03372). Description: qHTS assay for small molecule agonists of estrogen receptor alpha signaling (AID 588514). Note: nearly all actives have a fitted effect of over 70% in size. Conditions: ER-alpha-UAS-bla HEK293, beta-lactamase ratio, 18 h, percent of full estradiol response, vehicle zero; series mostly up to 76.8 µM. From the text: NIH Chemical Genomics Center [NCGC]
Estrogen receptor (Homo sapiens), sequence (P03372 whole entry, looked up): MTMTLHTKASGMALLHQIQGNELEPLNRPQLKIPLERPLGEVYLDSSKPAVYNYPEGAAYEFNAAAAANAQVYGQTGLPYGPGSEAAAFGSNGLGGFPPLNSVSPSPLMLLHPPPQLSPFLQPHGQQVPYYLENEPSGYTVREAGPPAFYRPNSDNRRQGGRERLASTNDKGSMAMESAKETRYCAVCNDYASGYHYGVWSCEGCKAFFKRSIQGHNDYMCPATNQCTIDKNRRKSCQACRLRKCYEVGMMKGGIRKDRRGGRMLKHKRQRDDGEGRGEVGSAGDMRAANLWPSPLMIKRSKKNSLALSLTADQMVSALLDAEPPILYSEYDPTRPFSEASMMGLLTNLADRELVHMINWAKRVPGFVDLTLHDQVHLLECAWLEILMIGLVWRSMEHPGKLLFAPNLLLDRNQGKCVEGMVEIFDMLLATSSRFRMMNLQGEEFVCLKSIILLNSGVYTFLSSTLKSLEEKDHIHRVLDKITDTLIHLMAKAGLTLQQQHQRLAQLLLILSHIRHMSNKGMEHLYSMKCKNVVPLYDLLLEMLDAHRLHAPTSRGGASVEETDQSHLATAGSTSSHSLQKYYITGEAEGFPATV
U.S. Environmental Protection Agency [EPA]
National Institutes of Environmental Health Sciences [NIEHS]
National Toxicology Program [NTP]
Estrogen receptor alpha (ER-alpha) is an important member of nuclear hormone receptors. ER-alpha plays important role in breast cancer as well as in other women's health issues. The majority of breast cancers is estrogen receptor (ER) positive and depends on estrogen for growth. There is also growing concern for some of environmental chemicals which may contribute the increasing the incidence of breast cancer. Therefore, it is important to understand the effect of environmental chemicals in ER-alpha signaling pathway.
NCGC Assay Protocol Summary
Using a beta-lactamase reporter-gene under control of the ER response element, a cell-based assay [ER-alpha-UAS-bla GripTiteTM cell-Based Assay from Invitrogen] was used to measure ER-alpha signaling pathway in agonist mode. ER-alpha-UAS-bla-GripTite HEK 293 cells were used with assay medium containing 2% charcoal/dextran treated FBS, 0.1 mM NEAA and 1 mM sodium pyruvate. Cells were cultured in this assay medium overnight in the flasks before the assay. The assay was performed in clear bottom black Greiner 1536-well plates. 17-beta-estradiol was used as a positive control in the screen. Library compounds were measured for their ability to either stimulate the reporter gene activity. Compounds were screened in a titration series in 1536-well format. […] Data was normalized relative to 17-beta-estradiol control (20 nM, 100%), and DMSO only wells (basal, 0%). Concentration-response titration points for each compound were fitted to the Hill equation yielding concentrations of half-maximal stimulation (EC50) and maximal response (efficacy) values.
qHTS protocol for ER-alpha beta-lactamase assay in agonist mode
[Step] [Parameter] [Value] [Description]
1. Reagent; 6 uL; 5000 cells/well
2. Incubation; 37 C for 4 hrs
4. Controls (17-beta-estradiol); 23 nL
- Dose response, start 1uM, 1:3 dilutions with duplicates
- Two columns with 20 and 0.5 nM (final) concentration.
5. Incubation; 37 C for 18 hrs
6. Detection reagent; 1 uL of CCF4-dye
7. Incubation; RT for 2 hrs
8. Detection; Fluorescence; Envision plate reader or Acumen plate reader
Background: qHTS replaces the single test concentration by a dilution series.
Turning to `OC(Cn1cncn1)(Cn1cncn1)c1ccc(F)cc1F`, the outcome was inactive.
On to `Cc1nnc(NS(=O)(=O)c2ccc(N)cc2)s1`, for which the result was inactive.
On to `N=C(N)c1ccc(OCCCCCOc2ccc(C(=N)N)cc2)cc1`, for which the outcome was inactive.
For `CC1=NN(c2ccccc2)C(=O)C1`, the outcome was inactive.
To `NNC(=O)c1ccncc1` belongs “inactive”; to `CC(=O)[C@H]1CC[C@H]2[C@@H]3CCC4=CC(=O)CC[C@]4(C)[C@H]3CC[C@]12C`, “inactive”.
To `CC[C@H](C)C(=O)O[C@H]1C[C@@H](C)C=C2C=C[C@H](C)[C@H](CC[C@@H]3C[C@@H](O)CC(=O)O3)[C@H]21` belongs “inactive”; to `Cc1ncc([N+](=O)[O-])n1CCO`, “inactive”; to `Cc1noc(NS(=O)(=O)c2ccc(N)cc2)c1C`, “inactive”.
In the case of `C[C@]12C=CC(=O)C=C1CC[C@@H]1[C@@H]2C(=O)C[C@@]2(C)[C@H]1CC[C@]2(O)C(=O)CO`, the result was inactive.
Turning to `NC(N)=NC(N)=NCCc1ccccc1`, the result was inactive.
